High-throughput results as filed in PubChem.
The list is not random: actives were taken first. Their share in the collection is about 7.5%.
NPC1 prom act = activators of NPC1 promoter | actives 2.4% (n = 320,000) | Potency, µM (titrated, usually from 9.22 µM), actives largely listed as activators | Huh7 NPC1 promoter luciferase reporter, 24 h | AID 485313; note: nearly all actives have a fitted effect of over 60% in size
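Stable NPC1-promoter luciferase Huh7 line; cpd (DMSO) 24 h, 37 °C, 5% CO2; Amplite luciferase reagent 10 min RT; luminescence readout. qHTS format.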
Rab9 promoter act = activates the Rab9 promoter. Huh7 Rab9 promoter-luciferase reporter, luminescence, 24 h. Potency, µM (series often up to 9.22 µM), most hits filed as activators. actives 2.8% (n = 320,000); note: nearly all actives have a fitted effect of over 60% in size
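Huh7 reporter line, Rab9 promoter upstream of luciferase. Compound exposure 24 h at 37 °C in reduced-serum medium with 10% FBS. Read-out: luminescence.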
KinaseGlo FLuc = blocks Kinase-Glo luciferase, a counter-screen artifact; Kinase-Glo luciferase, ATP luminescence, 8 min; actives 0.28% (n = 200,000); Q27757; Potency, µM (titrated, usually from 38.3 µM), actives largely listed as inhibitors; note: nearly all actives have a fitted effect of over 60% in size
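Compounds were added to a substrate mix at pH 7.2 (50 mM imidazole, 10 uM ATP, within the enzyme's linear range), followed by Kinase-Glo detection reagent; luminescence was measured after 8 minutes at ambient temperature.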
SMN2 splice up = enhancers of SMN2 splice variant expression; HEK293 SMN2-luciferase splicing reporter, luminescence, 30-36 h; Potency, µM (top dose mostly 46.1 µM), usual class: activators; actives 2.8% (n = 210,000); note: nearly all actives have a fitted effect of over 55% in size
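HEK293 cells carry an SMN2 minigene-luciferase reporter in which exon 7 inclusion puts luciferase in frame. Cells were seeded at 2000 cells/well, attached for 10-12 hours, then exposed to compounds for 30-36 hours at 37C before ONE-Glo luminescence.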
ELG1 genotoxic = inducers of genotoxicity in HEK293T ELG1-luciferase cells | HEK293T ELG1-luciferase reporter, luminescence, 16 h | AID 504466 | Potency, µM (doses to about 46 µM), actives largely listed as activators | actives 1.3% (n = 330,000); note: nearly all actives have a fitted effect of over 60% in size
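HEK293T cells expressing luciferase-tagged ELG1 were exposed to compound or DMSO vehicle for 16 hr at 37 °C and 5% CO2. Luciferase activity was then measured with ONE-Glo after 30 min at room temperature.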
FLuc modulator = counter-screen for miR-21 project: firefly luciferase inhibitors or activators | purified FLuc, Km substrates, luminescence inhibition | P08659 | AID 588342 | actives 6.9% (n = 360,000) | Potency, µM (top dose mostly 57.5 µM), usual class: inhibitors; note: nearly all actives have a fitted effect of over 55% in size
Target sequence (P08659 whole entry, looked up): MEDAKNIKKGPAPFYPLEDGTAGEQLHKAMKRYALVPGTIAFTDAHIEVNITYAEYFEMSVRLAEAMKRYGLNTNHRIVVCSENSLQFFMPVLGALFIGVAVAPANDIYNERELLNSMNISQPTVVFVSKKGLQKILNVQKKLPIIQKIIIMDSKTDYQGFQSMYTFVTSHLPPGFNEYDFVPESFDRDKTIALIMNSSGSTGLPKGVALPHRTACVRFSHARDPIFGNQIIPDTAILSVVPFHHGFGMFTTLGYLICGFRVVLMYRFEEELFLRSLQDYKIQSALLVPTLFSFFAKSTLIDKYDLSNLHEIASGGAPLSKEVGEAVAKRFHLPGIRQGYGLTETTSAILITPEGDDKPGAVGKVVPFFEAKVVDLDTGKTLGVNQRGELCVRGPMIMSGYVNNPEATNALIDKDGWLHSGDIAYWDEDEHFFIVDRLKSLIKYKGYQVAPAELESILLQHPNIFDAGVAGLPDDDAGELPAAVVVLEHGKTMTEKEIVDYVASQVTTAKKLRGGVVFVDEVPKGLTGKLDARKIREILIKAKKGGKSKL
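Biochemical qHTS of compounds, final roughly 60 µM downward over six points, against 10 nM purified firefly luciferase using Km concentrations of substrates (10 uM D-luciferin, 10 uM ATP) in Tris acetate pH 7.5 buffer; luminescence output.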
Numbers stand for hits; 0 = inactive; ? = inconclusive; - = no result given; [ ] = another dose, or the depositor's remark. Calls come from the whole dose curve; as a rule, active = well fitted curve in the direction sought with a large enough effect; inconclusive = small, poorly fitted or top-dose-only effect, or another doubt; inactive = no such curve, though single readings can be large; an effect the other way counts as inactive or inconclusive.

SMILES	NPC1 prom act	Rab9 promoter act	KinaseGlo FLuc	SMN2 splice up	ELG1 genotoxic	FLuc modulator
CCCc1nc2oc3ccccc3c(=O)c2c(=O)n1-c1ccccc1	0	0	-	-	?	0
Cc1cc(C(=O)Nc2nnc(C3CCCCC3)s2)cs1	?	1.58µM	0	0	?	0[2.3 µM]
COc1cc(-c2nc(-c3cccc(Cl)c3)c(-c3ccccc3)[nH]2)cc(OC)c1OC	-	-	-	0	-	0
Cc1cc(C)cc(NC(=O)Cn2cc3c(n2)CCCCC3)c1	0	0	0	0	0	0
CCN(CC)CCNC(=O)C(=O)NCC(c1cccnc1)N1CCN(c2ccc(F)cc2)CC1 (stereo not given)	-	-	-	-	-	0
CCOC(=O)c1sc(Nc2nc3cc4c(cc3s2)OCO4)cc1C	?	?	0	?	0	2.7µM
Clc1ccc(Nc2ccc(NCc3ccccc3)nn2)cc1	0	0	0	0	0	?
Cc1ccc(-n2nc3ccc(N)cc3n2)c(C)c1	0	0	-	-	?	7.6µM
COc1cccc(NC(=O)n2ncc3c(C)cccc32)c1	0.089µM	0.32µM	-	-	1.6µM	0.17µM
C(=N\n1cnnc1)/c1cccc(OCCOc2ccccc2)c1	2.82µM	1.41µM	0	11.2µM	0	?
O=C(Nc1cccc(Cl)c1)Nc1nc(-c2ccccc2)cs1	0	0	0	0	0	0
COc1ccccc1C(=O)Nc1nnc(SCC(=O)NCC2CCCO2)s1 (stereo not given)	1.41µM	3.55µM	-	-	?	6.01µM
O=S(=O)(c1ccc(-c2nc3ccccc3s2)cc1)N1CCCC1	?	2.82µM	0	0	?	0
Cc1cc(C)cc(-n2ccnc(NCCc3ccccc3)c2=O)c1	-	-	-	-	-	0
Cc1cc(C)cc(NC(=O)CSc2nnc(-c3ccccc3C)o2)c1	?	?	0	0	0	-
CCCOc1ccc(/C=C/C(=O)N2CCOCC2)cc1	2.5µM	?	-	-	?	15µM
O=C(Nc1cccc(S(=O)(=O)N2CCOCC2)c1)c1ccc2c(=O)n3c(nc2c1)CCCCC3	0	0	0	0	0	?
O=C(NCCc1cscn1)C1CCC(=O)N(Cc2ccc(Cl)cc2)C1 (stereo not given)	?	?	-	-	?	3.01µM
COc1cccc(-c2noc(C3CCCN(C(=O)CC(C)(C)C)C3)n2)c1 (stereo not given)	0	0	0	-	0	0
O=C(N/N=C/c1ccc(F)cc1)c1c(O)c2ccccc2[nH]c1=O	0	0	-	-	0	0
O=C(Nc1ccccc1)Nc1nc(-c2ccc(F)cc2)cs1	0	0	0	0	0	0
O=C(Nc1ccc(N2CCCC2)c(Cl)c1)c1ccc([N+](=O)[O-])o1	?	?	?	0	0	7.6µM
COc1cc(/C=N/n2cnnc2)ccc1OCc1ccc(C)cc1	0	0	0	0	23µM	?
COC(=O)[C@@]1(Cc2ccccc2)[C@H]2c3cc(C(=O)N4CCCC4)n(Cc4ccc(O)c(OC)c4)c3C[C@H]2CN1C(=O)c1ccccc1	-	-	0	0	-	-
Cc1ccc(C(=O)COC(=O)c2cc(=O)[nH]c3ccccc23)cc1C	0	?	0	0	20.6µM	1.07µM
SMILES	NPC1 prom act	Rab9 promoter act	KinaseGlo FLuc	SMN2 splice up	ELG1 genotoxic	FLuc modulator
O=C(COc1ccccc1)Nc1nc2cc3c(cc2s1)OCCO3	0	0	-	-	?	0
CCOC(=O)Cc1cc(=O)n2[nH]c(-c3ccc(Cl)cc3)cc2n1	0	0	0	0	0	13µM
CCc1ccc(NC(=O)[C@H](C)NC(=O)C2CCN(C(=O)[C@@H](NC(=O)OC(C)(C)C)C(C)C)CC2)cc1	0	0	-	-	0	21.3µM
CCc1ccccc1NC(=O)CCn1cccn1	-	-	-	-	-	0
O=C(c1cc(-c2ccc(Cl)cc2)nc2ccccc12)N1CCOCC1	0	0	-	-	0	19µM
O=C(CCSCc1ccccc1Cl)N1CCN(c2ccc(F)cc2)CC1	-	-	-	-	-	0
CCC(=O)NC(=S)Nc1cccc(NC(=O)c2ccccc2C)c1	0	0	0	0	0	?
O=C(OCC(=O)N1CCCCC1)c1cc2ccccc2cc1O	0	0	0	0	?	24µM
COc1cc(C(=O)Nc2nnc(SCC(=O)NCC3CCCO3)s2)cc(OC)c1OC (stereo not given)	0	0	-	-	0	0
COc1ccc(/C=N\NC(=O)C2COc3ccccc3O2)cc1O (stereo not given)	0	0	-	-	0	24µM
CCSc1nc(-c2ccc(Cl)cc2)nc2c1Cc1c(CO)cnc(C)c1O2	-	-	-	-	-	0
CC(C)(C)c1ccc(S(=O)(=O)c2cn(CC(=O)Nc3ccccc3)c3ccccc3c2=O)cc1	-	-	-	0	-	0
CN(C)c1ccc(/C=N/NC(=O)c2ccccc2O)o1	0	0	0	0	0	21.3µM
COC(=O)c1ccccc1NC(=O)COc1ccccc1[N+](=O)[O-]	0	0	0	0	0	0
COc1cccc(-c2nc3ccc(O)cc3c(=O)o2)c1	0	0	0	0	0	4.78µM
CC(=O)c1sc(NC(=O)c2ccc(Cl)cc2)nc1C	3.2µM	1.4µM	-	-	?	?
O=C(NC1CCCCC1)c1cc(-c2ccccc2Cl)on1	?	2.8µM	-	-	21µM	?
CC(=O)CSc1ncnc2sc3c(c12)CCC(C)C3 (stereo not given)	0	0	0	0	0	15.1µM
CCn1c(=O)c2sccc2n2c(CCCC(=O)Nc3ccc(Oc4ccccc4)cc3)nnc12	-	-	-	-	-	0
O=P1(O)Oc2c(-c3ccccc3)cc3ccccc3c2-c2c(c(-c3ccccc3)cc3ccccc23)O1	-	-	0	0	-	-
O=C(/C=C/c1cccs1)N1CCCCC1	0	0	0	18µM	?	?
Cc1nn(-c2cccc(C(F)(F)F)c2)c(Cl)c1/C=N/Nc1cccc(C(=O)O)c1	0.11µM	0.1µM	0	0.4µM	0.41µM	1.5µM
Cc1ccc2c(=O)cc(C(=O)Nc3ccc(S(=O)(=O)N(C)c4ccccc4)cc3)oc2c1C	-	-	-	0	-	0
O=C(NC(=S)Nc1ccccn1)c1cncc(Br)c1	?	?	0	0	0	15µM
O=C(NCCCN1CCOCC1)c1cc2c(s1)CCCC2	0	0	0	0	0	0[2.3 µM]
SMILES	NPC1 prom act	Rab9 promoter act	KinaseGlo FLuc	SMN2 splice up	ELG1 genotoxic	FLuc modulator
Cc1cc(N2CCOCC2)nc2ccc(Cl)cc12	?	?	-	-	?	6µM
O=C(c1ccc(Br)cc1)N1CCC(c2nc3ccccc3s2)CC1	-	-	-	-	-	0
N#CC(C(=O)Nc1cccc(Cl)c1)=C1Nc2ccccc2N1	0	0	0	0	0	0
CCOC(=O)c1c(NC(=O)Nc2ccc(Cl)cc2)sc(C)c1C	0	0	0	0	0	0
O=C(/C=C/c1ccccc1Cl)Nc1cccc(S(=O)(=O)NC2=NCCCCC2)c1	?	?	0	14µM	0	1.2µM
COc1cc(CNc2ccc(N3CCCCC3)cc2)ccc1OCC(=O)NC(C)(C)C	0	0	-	-	0	5.4µM
Cc1ccc(N=C2NC(=O)/C(=C/c3cccn3C)S2)cc1	?	?	-	-	23µM	3.4µM
COc1ccc(NC(=O)Nc2ccc(Br)cn2)cc1	3.55µM	2.82µM	0	?	0	0
